Source: the supplement of paper PMC13380429
A number with no mark means an inactive call.

Test system: Vero E6 infected with SARS-CoV-2
Assay: inhibition of SARS-CoV-2 cytopathic effect; higher = more antiviral protection, active = above 15
Details: 48 h

Row | Compound | inhibition of SARS-CoV-2 cytopathic effect (1 nM) [%] | inhibition of SARS-CoV-2 cytopathic effect (8.33 nM) [%] | inhibition of SARS-CoV-2 cytopathic effect (100 nM) [%] | inhibition of SARS-CoV-2 cytopathic effect (833.33 nM) [%] | inhibition of SARS-CoV-2 cytopathic effect (10000 nM)
1 | CCOC(=O)[C@H](Cc1ccc([N+](=O)[O-])cc1)NC(=O)c1ccccc1 | 0.55 | 1.63 | 2.6 | -1.21 | 0.3%
2 | CC(=O)OCC(=O)[C@@]1(OC(C)=O)[C@@H](C)C[C@H]2[C@@H]3C[C@H](F)C4=CC(=O)C=C[C@]4(C)[C@@]3(F)[C@@H](O)C[C@@]21C [diflorasone-diacetate] | 3.78 | 2.43 | 1.22 | 0.13 | 1.53%
3 | O=C1COc2c(CCNCCN(C(=O)CCNCCc3ccc(Cl)c(Cl)c3)C3CCCCC3)ccc(O)c2N1 | -5.28 | -4.67 | -5.93 | -1.32 | -3.71%
4 | CCOC(=O)[C@@H](N)CCC(=O)N[C@@H](CSCc1ccccc1)C(=O)N[C@@H](C(=O)OCC)c1ccccc1 [ezatiostat] | -0.49 | 0.28 | 1.7 | 2.71 | 0.41%
5 | Cc1cnc(-c2cnc(NCCNc3ccc(C#N)cn3)nc2-c2ccc(Cl)cc2Cl)[nH]1 | 2.72 | 3.19 | -2.16 | 3.98 | 12.1%
6 | Cn1c(=O)c2c(ncn2CC(O)CO)n(C)c1=O (stereo not given) [dyphylline] | 1.96 | -3.64 | 0.25 | 1.93 | -0.77%
7 | Cc1nc(Nc2cnn(C3CCNCC3)c2)nc2c1N(C)C(=O)c1cc3ccccc3cc1N2C | 2.64 | -1.33 | -2.15 | 1.63 | 48.4% (active)
8 | COc1cc(-c2ncn(/C=C\C(=O)OC(C)C)n2)cc(C(F)(F)F)c1 | -1.83 | -2.94 | -8.02 | -12.1 | -11.7%
9 | C[C@H](N)Cc1cccc(O)c1 [gepefrine] | 1.14 | 1.71 | 1.51 | 1.38 | 0.56%
10 | CC(C)(C)NCC(O)COc1cccc2[nH]c(C#N)cc12 (stereo not given) [cyanopindolol] | 1.56 | 1.94 | 0.47 | -2.7 | -1.96%
11 | COc1cc(OC)c(C(=O)CCCCN2CCC3(CC2)NC(=O)NC3=O)cc1NS(=O)(=O)c1ccc(C(F)(F)F)cc1 | 0.4 | 0.2 | -0.19 | 0.81 | 0.94%
12 | [N-]=[N+]=CC(=O)CC[C@H](N)C(=O)O [6-diazo-5-oxo-L-norleucine] | 0.69 | 0.78 | 0.86 | 0.6 | -0.69%
13 | Cc1ccc(-c2csc3ncnc(SCCC(=O)O)c23)cc1 | -0.23 | 6.66 | -1.26 | 1.22 | 1.11%
14 | CC(C)(C)[C@]1(O)CCN2C[C@H]3c4ccccc4CCc4cccc(c43)[C@@H]2C1 [butaclamol] | 1.69 | 1.31 | 0.21 | 1.72 | -3.01%
15 | CC(C)[C@H]1c2ccc(F)cc2CC[C@@]1(CCN(C)CCCc1nc2ccccc2[nH]1)OC(=O)C1CC1 | 1.78 | 2.76 | 7.24 | -2.65 | -19.3%
16 | OC(CCN1CCCCC1)(c1ccccc1)C1CC2C=CC1C2 (stereo not given) [biperiden] | 0.1 | -0.07 | 0.23 | -2.88 | -2%
17 | COc1ccc2cc(CCC(C)=O)ccc2c1 [nabumetone] | 0.72 | 0.69 | -4.19 | -1.8 | -0.03%
18 | CC[N+](C)(CC)CC(=O)Nc1c(C)cccc1C [N-methyllidocaine-iodide] | 1.32 | 2.44 | 0.64 | 1.63 | 1.7%
19 | NC[C@H]1CC[C@H](C(=O)O)CC1 [tranexamic-acid] | 1.98 | 1.51 | 2.74 | 0.85 | -0.32%
20 | CC(C)CN(C[C@@H](O)[C@H](Cc1ccccc1)NC(=O)O[C@H]1CO[C@H]2OCC[C@H]21)S(=O)(=O)c1ccc(N)cc1 [darunavir] | -2.41 | -2.86 | -0.7 | 0.44 | -1.15%

Row | Compound | inhibition of SARS-CoV-2 cytopathic effect (1 nM) [%] | inhibition of SARS-CoV-2 cytopathic effect (8.33 nM) [%] | inhibition of SARS-CoV-2 cytopathic effect (100 nM) [%] | inhibition of SARS-CoV-2 cytopathic effect (833.33 nM) [%] | inhibition of SARS-CoV-2 cytopathic effect (10000 nM)
21 | O=C(CCCCCCCC(=O)NCCO)NCCO [adelmidrol] | -2.2 | 2.3 | 5.54 | -1.21 | 0.2%
22 | CNC(=O)c1ccc2c(c1)CCO[C@H]2CCN1CCN(c2ccc(C(N)=O)cc2)CC1 | 1.05 | -0.55 | 1.37 | -1.27 | 3.34%
23 | COc1ccc(-n2c(SCCCN3C(=O)c4cccc5cccc(c45)C3=O)nnc2-c2ccncc2)cc1 | -0.26 | 2.51 | -0.79 | -0.8 | -1.41%
24 | Cc1c(N)c(=O)n(-c2ccccc2)n1C [ampyrone] | -3.22 | -2.95 | -3.07 | -2.31 | -1.12%
25 | OCc1ccc(O[C@@H]2O[C@H](CO)[C@@H](O)[C@H](O)[C@H]2O)cc1 [gastrodin] | -0.38 | -2.3 | -2.66 | -2.37 | -4.3%
26 | O[C@H]1[C@H](O)[C@@H](O)CN2CC[C@H](O)[C@H]12 [castanospermine] | 0.15 | 1.99 | 1.25 | 1.7 | 2.28%
27 | NS(=O)(=O)NCc1csc2ccccc12 | 3.48 | -0.74 | -0.43 | 3.95 | 2.4%
28 | COc1ccc2[nH]c(SCc3ncc(C)c(OC)c3C)nc2c1 [omeprazole-sulfide] | -13.8 | -15.1 | -15.8 | -15.3 | -13.7%
29 | O=c1cc(-c2cccc3c2Sc2ccccc2S3)oc(N2CCOCC2)c1 | 2.07 | -2.3 | -0.67 | 3.55 | -1.33%
30 | Nc1ccn([C@@H]2O[C@H](CO)[C@@H](O)C2(F)F)c(=O)n1 [gemcitabine] | 1.67 | 2.4 | -0.88 | -3.94 | 3.81%
31 | NCC1OC(C23CC4CC(CC(C4)C2)C3)Cc2c1ccc(O)c2O (stereo not given) | 0.67 | 0.56 | 2.31 | 1.57 | -6.39%
32 | NC(=O)NCCN1CCN(c2cccc(C(F)(F)F)c2)CC1 [fluprazine] | 1.46 | 1.13 | -1.67 | -1.94 | -2.06%
33 | Cc1c(CN(C)C(=O)/C=C/c2cnc3c(c2)CCC(=O)N3)oc2ccccc12 | 0.18 | -1.15 | 1.59 | 0.21 | -1.4%
34 | C[C@H](Nc1ncnc2[nH]cnc12)c1nc2ccc(F)cc2c(=O)n1-c1ccccc1 [acalisib] | 0.46 | -0.64 | 0.1 | -0.64 | -5.35%
35 | Nn1cnc2cc3ccccc3cc2c1=O [centazolone] | -0.59 | 0.85 | 0.4 | -1.41 | 0.93%
36 | CC[C@H](/C=C/[C@@H](C)[C@H]1CC[C@H]2[C@@H]3CC=C4C[C@@H](O)CC[C@]4(C)[C@H]3CC[C@]12C)C(C)C [Stigmasterol (Stigmasterin)] | 0.05 | -0.75 | 0.44 | 0.29 | -0.01%
37 | CC(=O)Nc1ccc(CC(=O)O)cc1 [actarit] | 1.96 | -0.52 | 0.35 | -0.15 | -0.41%
38 | Nc1nc(N)c(N=O)c(OCC2CCCCC2)n1 | -3.27 | 3.73 | 1.88 | 5.81 | 18.5% (active)
39 | COc1cc(Nc2c(C#N)cnc3cc(OCCCN4CCN(C)CC4)c(OC)cc23)c(Cl)cc1Cl [bosutinib] | 0.33 | -1.8 | -1.97 | -8.27 | -7.97%
40 | C/C(O)=C(\C#N)C(=O)Nc1ccc(C(F)(F)F)cc1 [teriflunomide] | 3.27 | 1.99 | 1.22 | -3.04 | 1.1%
